Broadly, the inhibition is the drop in the measured response relative to a control, in per cent.

Test [1] has as its target NAD(+) hydrolase SARM1 (Homo sapiens) (UniProt Q6SZW1). Nature of the test: blocking NAD cleavage by SARM1 SAM-TIR – cell lysate, NAD-Glo luminescence (AID 1508614;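 active means compound whose remaining NAD level is above about 45 nM, limit read from the data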). Conditions: SAM-TIR HEK293T lysate NADase, at 1 µM, stronger effect = higher value.
Test [2] can be described thus: galactose survival enhancers in mitochondrial complex I cybrids – cell-based, galactose medium, ATP luminescence, primary screen (AID 1645843;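 active means z-score of at least 1.8 in each of two replicates, scored against plate mean and spread of sample wells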;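 further: positive z means more ATP and so rescue of galactose-driven cybrid death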). Conditions: complex I mutant cybrid cells, 72 h, stronger effect = higher value.
Test [3] addresses Mitogen-activated protein kinase 7 (Homo sapiens) (UniProt Q13164). Nature of the test: Gal4-ERK5 driven luciferase induction – cell-based, HTS, primary screen (AID 1508626;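 active means luciferase signal above three times the same-plate solvent-only control wells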;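 further: luciferase driven by Gal4-ERK5 fusion binding five Gal4 sites before minimal TATA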). The conditions noted are these: HeLa Gal4-ERK5 transactivation, 18 h, at 5 µM, stronger effect = higher value.
Test [4] is described as follows: growth inhibition, single agent or in combination, cell-based, chromothripsis tumors, cisplatin or BGB combos (AID 1671449).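 Further: cells exposed for 96 hours; 0% = vehicle DMSO and 100% = killing by high DMSO.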 The conditions noted are these: LFS_MB_P medulloblastoma cells.
Test [5] can be described thus: growth inhibition, single agent and combos, cell-based, chromothripsis tumors, cisplatin or BGB combos (AID 1671450).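 Further: cells exposed to compound for four days; 0% = vehicle DMSO and 100% = cell killing by high DMSO.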 Conditions: HDN33 neuroblastoma cells, stronger effect = higher value.
The nature of test [6]: growth inhibition, single agents and combos, ICB984, cell-based, cisplatin or BGB combos, synergistic combos for chromothripsis tumors (AID 1671451; call rule not given here;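 further: cells exposed for 96 hours before readout; 0% = vehicle DMSO and 100% = killing by high DMSO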). The conditions noted are these: ICB984 medulloblastoma cells, drug combinations, stronger effect = higher value.
The nature of test [7]: growth inhibition, single agents and combos, LFS_MB_1R, cell-based, cisplatin or BGB combos, synergistic combos for chromothripsis tumors (AID 1671452).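 Further: cells exposed for 96 hours before readout.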 The conditions noted are these: LFS_MB_1R medulloblastoma cells, stronger effect = higher value.
Test [8] in a line: growth inhibition, single agents and combos, HTB85, cell-based, BGB or cisplatin IC20 combos, synergistic combos for chromothripsis tumors (AID 1671453).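 Further: cells exposed for 96 hours before readout; 0% = vehicle DMSO and 100% = high DMSO killing control.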 The conditions noted are these: HTB85 osteosarcoma cells, drug combinations, stronger effect = higher value.
Test [9] is described as follows: growth inhibition, single agents and combos, CRL2098, cell-based, BGB or cisplatin IC20 combos, synergistic combos for chromothripsis tumors (AID 1671454).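 Further: cells exposed for 96 h before readout; 0% = vehicle DMSO and 100% = killing by high DMSO.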 The conditions noted are these: CRL2098 osteosarcoma cells, drug combinations, stronger effect = higher value.
Test [10] can be described thus: growth inhibition, single agents and combos, HD-MB03, cell-based, BGB or cisplatin IC20 combos, synergistic combos for chromothripsis tumors (AID 1671455; in the data active means inhibition above about 83%;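 further: 0% = vehicle DMSO and 100% = high DMSO as cytotoxic control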). The conditions noted are these: HD-MB03 medulloblastoma cells, stronger effect = higher value.
A short description of test [11]: growth inhibition, single agents and combos, UWB1.289, cell-based, BGB or cisplatin combos, synergistic combos for chromothripsis tumors (AID 1671456).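 Further: cells exposed to compound for four days; 0% = vehicle DMSO and 100% = killing by high DMSO.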 The conditions noted are these: UWB1.289 ovarian carcinoma cells, stronger effect = higher value.
Test [12] can be described thus: growth inhibition, single agents and combos, LFS_MB_2R, cell-based, cisplatin combos, synergistic combos for chromothripsis tumors (AID 1671457).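 Further: cells exposed to compound for four days before readout.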 The conditions noted are these: LFS_MB_2R medulloblastoma cells, stronger effect = higher value.
The nature of test [13]: growth inhibition, MDA-MB-436, cell-based, BGB or cisplatin combos, synergistic combos for chromothripsis tumors (AID 1671458; call rule not given here;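 further: cells exposed for 96 hours; 0% = vehicle DMSO and 100% = killing by high DMSO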). Conditions: MDA-MB-436 breast carcinoma growth inhibition, drug combinations, stronger effect = higher value.
Test [14] is described as follows: UWB1.289_BRCA1 ovarian cancer growth, cell-based, BGB or cisplatin combinations (AID 1671459). The conditions noted are these: UWB1.289 BRCA1 ovarian carcinoma, drug combinations, stronger effect = higher value.
Test [15] can be described thus: drug combination toxicity in non-malignant astrocytes – cell-based, BGB or cisplatin IC20 combos, cytotoxicity control for chromothriptic childhood tumor combination screen (AID 1671460).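 Further: cells exposed to compounds for 96 hours before viability readout; 0% = vehicle and 100% = killing control.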 The conditions noted are these: Human astrocytes, viability inhibition, drug combinations, at 0.5 µM, stronger effect = higher value.
Test [16] is described as follows: BT084 cell growth, single and combined drugs, ICGC_MB145, cisplatin and BGB IC40 combos (AID 1671461).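 Further: cells exposed to drugs for 96 hours; 0% = vehicle DMSO and 100% = high DMSO full killing control.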 The conditions noted are these: BT084 medulloblastoma cells, drug combinations, stronger effect = higher value.
The nature of test [17]: RCMB18 cell growth, single agent and combined, cisplatin and BGB IC40 combos (AID 1671462).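 Further: cells exposed to compound for four days.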 The conditions noted are these: RCMB18 medulloblastoma cells, stronger effect = higher value.
Test [18] is described as follows: CRL1545 cell growth, single agent and combined, cisplatin and BGB IC20 combos (AID 1671464).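 Further: cells exposed to compound for 96 hours before readout; 0% = vehicle DMSO and 100% = high DMSO killing control.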 Conditions: CRL1545 osteosarcoma cells, stronger effect = higher value.
The mark [19] stands for this setting: measured here: combination with BGB IC40, at 0.05 µM.
Where [20] appears, read: measured here: with BGB IC20 combination, at 0.5 µM.
Where [21] appears, read: measured here: with cisplatin IC20 combination, at 0.5 µM.
[22] abbreviates: measured here: combination with cisplatin, at 0.5 µM.
[23] abbreviates: measured here: combination with cisplatin, at 5 µM.

SMILES strings stand for the structures. The source made the active and inactive calls. Unless noted, no stated cut-off is given here; in the data, active means inhibition above about 80%; inactive means the rest.

Sequence of NAD(+) hydrolase SARM1 (Homo sapiens) (Q6SZW1 whole entry, looked up): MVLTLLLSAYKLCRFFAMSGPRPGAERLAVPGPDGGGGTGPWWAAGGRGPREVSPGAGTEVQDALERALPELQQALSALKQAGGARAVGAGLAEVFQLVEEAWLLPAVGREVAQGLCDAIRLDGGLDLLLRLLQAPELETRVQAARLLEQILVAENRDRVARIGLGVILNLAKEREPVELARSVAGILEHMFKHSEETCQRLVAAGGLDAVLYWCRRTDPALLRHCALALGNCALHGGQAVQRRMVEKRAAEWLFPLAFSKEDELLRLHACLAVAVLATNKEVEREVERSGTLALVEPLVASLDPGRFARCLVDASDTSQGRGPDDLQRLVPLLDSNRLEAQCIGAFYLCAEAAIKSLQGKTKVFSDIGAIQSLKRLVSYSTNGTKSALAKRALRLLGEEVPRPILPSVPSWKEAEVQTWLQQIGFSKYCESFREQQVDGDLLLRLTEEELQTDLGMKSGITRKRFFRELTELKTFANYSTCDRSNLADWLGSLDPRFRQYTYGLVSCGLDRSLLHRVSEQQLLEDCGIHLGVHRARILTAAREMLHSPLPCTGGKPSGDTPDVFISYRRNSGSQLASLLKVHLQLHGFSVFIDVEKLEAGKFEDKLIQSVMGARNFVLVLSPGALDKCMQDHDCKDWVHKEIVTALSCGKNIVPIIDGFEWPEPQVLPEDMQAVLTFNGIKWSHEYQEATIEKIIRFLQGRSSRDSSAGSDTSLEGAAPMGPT
Sequence of Mitogen-activated protein kinase 7 (Homo sapiens) (Q13164 whole entry, looked up, the tested form may be a part): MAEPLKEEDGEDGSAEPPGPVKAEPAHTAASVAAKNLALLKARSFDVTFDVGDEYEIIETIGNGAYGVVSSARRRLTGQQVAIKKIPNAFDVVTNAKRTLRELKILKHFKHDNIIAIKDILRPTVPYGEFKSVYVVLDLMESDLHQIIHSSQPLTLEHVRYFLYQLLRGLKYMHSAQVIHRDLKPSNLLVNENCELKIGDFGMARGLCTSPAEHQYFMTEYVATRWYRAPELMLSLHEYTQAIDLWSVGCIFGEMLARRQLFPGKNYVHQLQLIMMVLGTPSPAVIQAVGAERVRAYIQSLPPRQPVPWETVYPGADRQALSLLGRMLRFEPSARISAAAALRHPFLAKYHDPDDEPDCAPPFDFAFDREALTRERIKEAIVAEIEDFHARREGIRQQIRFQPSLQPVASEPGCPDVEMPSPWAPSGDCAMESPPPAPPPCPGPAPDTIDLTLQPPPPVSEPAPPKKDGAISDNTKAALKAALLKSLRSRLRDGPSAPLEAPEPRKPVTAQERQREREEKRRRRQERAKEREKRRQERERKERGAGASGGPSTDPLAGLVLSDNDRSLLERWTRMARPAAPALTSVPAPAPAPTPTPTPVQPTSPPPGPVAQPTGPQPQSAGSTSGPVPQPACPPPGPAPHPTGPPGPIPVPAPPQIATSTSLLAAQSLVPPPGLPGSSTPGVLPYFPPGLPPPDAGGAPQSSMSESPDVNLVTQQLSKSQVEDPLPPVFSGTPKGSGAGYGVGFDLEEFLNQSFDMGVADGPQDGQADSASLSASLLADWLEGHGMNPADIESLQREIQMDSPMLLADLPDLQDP

As to `CC1=NN(c2ccccc2)C(=O)C1`, the remaining NAD in test [1] is 10 nM (inactive). Besides, in [2], the z-score was 1.25 (inactive).
For `Cc1c(C(=O)O)c(O)cc2c1C(=O)c1c(O)c([C@@H]3O[C@H](CO)[C@@H](O)[C@H](O)[C@H]3O)c(O)c(O)c1C2=O`, the luciferase signal in test [3] was 52 AU (inactive).
With `COC(=O)Nc1nc2ccc(S(=O)c3ccccc3)cc2[nH]1` (centres undefined), in test [1], the remaining NAD was 10 nM (inactive). In addition, the z-score in [2] is -0.185 (inactive).
Turning to `C[C@@H]1CN(c2c(F)c(N)c3c(=O)c(C(=O)O)cn(C4CC4)c3c2F)C[C@H](C)N1`, the remaining NAD in [1] is 10 nM (inactive). Moreover, the z-score in test [2] is 0.565 (inactive).
On the same counts, the results for `NC(Cc1ccc(Cl)cc1)C(=O)O` (centres undefined) are 10 nM (inactive) and 0.25 (inactive).
Turning to `CN(C)c1ccc(C(=C2C=CC(=[N+](C)C)C=C2)c2ccc(N(C)C)cc2)cc1`, the remaining NAD in test [1] is 10 nM (inactive). Further, the luciferase signal in [3] is 104 AU (inactive). In addition, the inhibition in [4] (at 0.5 µM, stronger effect = higher value) is -1.03% (inactive); in test [4] (measured here: combination with BGB IC20, at 0.005 µM), -15.3%; in test [4] (measured here: combination with BGB IC40, at 0.005 µM) it was -20.2%; in [4] (setting [19]), -19.9%; in [4] (measured here: combination with cisplatin, at 0.5 µM, stronger effect = higher value), -17.8%; in test [4] (measured here: combination with cisplatin, at 5 µM, stronger effect = higher value), 112%. Further, the inhibition in test [5] (BGB combo, at 5 µM) is 99.3%; in test [5] (at 0.5 µM) it was 99.6% (active); in test [5] (cisplatin combo, at 5 µM), 99.6%; in [5] (setting [20]), 99.7%; in test [5] (setting [21]), 99.6%; in test [5] (single agent, at 5 µM) it was 99.7%. Besides, the inhibition in test [6] (BGB IC20 combo, at 0.005 µM) is 79.3%; in [6] (BGB IC40 combo, at 0.005 µM) it was 87.3%; in test [6] (BGB IC40 combo, at 0.05 µM), 98.5%; in [6] (at 0.5 µM), -35.3% (inactive); in test [6] (cisplatin combo, at 0.05 µM), 98.5%; in test [6] (cisplatin combo, at 0.5 µM) it was -53%. For the same molecule, the inhibition in [6] (cisplatin combo, at 5 µM) was -16%; in [6] (measured here: 5 uM single agent, at 5 µM), 6.83%; in [7] (at 0.5 µM) it was 80.9% (active); in test [7] (setting [19]) it was -11%; in [7] (setting [22]), 82.3%; in test [7] (setting [23]) it was 104%. Moreover, the inhibition in test [8] (at 0.5 µM) was 88.8% (active); in test [8] (measured here: with BGB IC20, at 0.5 µM), 84.9%; in [8] (measured here: with BGB IC20, at 5 µM), 94%; in [8] (measured here: with cisplatin IC20, at 0.5 µM), 92.7%; in test [8] (measured here: with cisplatin IC20, at 5 µM), 97.1%; in [8] (single agent, at 5 µM), 96.8%. For the same molecule, the inhibition in test [9] (at 0.5 µM) is 75.8% (inactive); in [9] (measured here: combination with BGB at IC20, at 0.5 µM), 79.9%; in test [9] (measured here: combination with cisplatin at IC20, at 0.5 µM) it was 70.6%; in test [10] (at 0.5 µM) it was 59.5% (inactive); in test [10] (measured here: combo with BGB at IC20, at 0.5 µM), 60.7%; in [10] (measured here: combo with cisplatin at IC20, at 0.5 µM), 47%. Also, the inhibition in test [11] (at 0.5 µM) is 68.6% (inactive); in test [11] (measured here: inhibition with BGB combination, at 0.05 µM) it was -11.5%; in [11] (measured here: inhibition with cisplatin combination, at 0.05 µM), 0.874%; in test [12] (at 0.5 µM) it was 55.4% (inactive); in [12] (setting [22]) it was 59.1%; in test [12] (setting [23]), 89.4%. Also, the inhibition was 80.4% (active) in test [13] (at 0.5 µM); 73.7% in test [13] (measured here: BGB combination, at 0.5 µM); 97.1% in test [13] (measured here: BGB combination, at 5 µM); 80.1% in test [13] (measured here: cisplatin combination, at 0.5 µM); 98.7% in test [13] (measured here: cisplatin combination, at 5 µM); 105% in test [14] (BGB combination, concentration series, at 5 µM). Besides, the inhibition is 71.7% (inactive) in [14] (at 0.5 µM); 110% in [14] (cisplatin combination, concentration series, at 5 µM); 67.2% (inactive) in test [15]; 65.8% in test [15] (measured here: combo with BGB IC20); 54.6% in [15] (measured here: combo with cisplatin IC20); 70.2% (inactive) in test [16] (at 0.5 µM). Further, the inhibition in [16] (cisplatin combination, at 0.5 µM) is 82.8%; in test [16] (cisplatin combination, at 5 µM), 101%; in [16] (measured here: BGB IC40 combination 0.05 uM, at 0.05 µM), -10.9%; in test [16] (single agent, at 5 µM), 103%; in test [17] (at 0.5 µM), 64.4% (inactive); in test [17] (cisplatin combo, at 5 µM), 97.3%. Also, the inhibition was 11.2% in [17] (measured here: BGB IC40 combination, at 0.05 µM); 59.9% in test [17] (setting [22]); 94.1% in test [17] (single agent, at 5 µM); 99.5% (active) in [18] (at 0.5 µM); 99.4% in test [18] (setting [20]); 99.5% in test [18] (setting [21]). Further, the inhibition came to 17.4% in test [18] (single agent, at 0.05 µM) and 99.6% in [18] (single agent, at 5 µM).

The values are drawn from PubChem BioAssay.
